# Reference: PubChem BioAssay (Tox21)
# Records with an inconclusive call do not appear. Where a call stands in place of a potency, no number is given. Calls of active or inactive are those of the source. The call rests on the fitted dose curve.
# Experiment: qHTS assay for small molecules that induce genotoxicity in human embryonic kidney cells expressing luciferase-tagged ATAD5 - cell viability (AID 651634); further: nearly all actives have a fitted effect of over 25% in size
# Conditions: HEK293T ATAD5-luc cells viability, CellTiter-Fluor, 15.5 h; series mostly up to 83.3 µM
# Description: National Center for Advancing Translational Sciences [NCATS]
# NIH Chemical Genomics Center [NCGC]
# U.S. Environmental Protection Agency [EPA]
# National Institutes of Environmental Health Sciences [NIEHS]
# National Toxicology Program [NTP]
# U.S. Food and Drug Administration [FDA]
# Enhanced Level of Genome Instability Gene 1 (ELG1; human ATAD5) protein levels increase in response to various types of DNA damage. Using a luciferase reporter-gene tagged with ElG1, a cell-based assay [developed by Kyungjae Myung, NHGRI, NIH] was used to measure the induction of ATAD5 in human embryonic kidney cells (HEK293T). So, increase in luciferase activity can be used to identify the compounds that cause genetic stress. In addition to genotoxicity, these cells were also used to test for cytotoxicity by measuring the protease activity within live cells.
# Tox21 Assay Protocol Summary:
# For cytotoxicity screening, 2,000 cells in 5 uL/well were dispensed into white, solid-bottom 1536-well plates using a Multidrop Combi (Thermo Scientific) dispenser. Following transfer of 23 nL compound or DMSO vehicle by a pin tool, the plates were incubated 15.5 hr at 37C and 5% CO2. 1 ul CellTiter-Fluor reagent (Promega, Madison, WI) was then added to each plate and following 30 min incubation at 37C, fluorescence intensity was quantified on a ViewLux CCD-based plate reader.
row,SMILES,Potency
1,CC1CN(c2ccccc2)NC1=O (stereo not given),inactive
2,Cc1ccc(C)c(N)c1,inactive
3,CNCCC(Oc1ccccc1OC)c1ccccc1 (stereo not given),inactive
4,CCCc1c2oc(C(=O)O)cc(=O)c2cc2c(=O)cc(C(=O)O)n(CC)c12,inactive
5,CCOC(=O)C1CC(=O)C(=C(O)C2CC2)C(=O)C1 (stereo not given),inactive
6,CCNCCO,inactive
7,CC(=O)OC1C2(C)CCC(C2)C1(C)C (stereo not given),inactive
8,Cc1nc(-c2ccccn2)ncc1C(=O)Nn1cc(C)c2cc(F)ccc21,inactive
9,O=C(O)c1ccccc1Nc1cc(Cl)ccc1C(=O)O,inactive
10,Cc1ccc([N+](=O)[O-])cc1Cl,inactive
11,CCCCCCCCCCCCCCCCOP(=O)([O-])OCC[N+](C)(C)C,inactive
12,CCCNC(C)C(=O)Nc1c(C)csc1C(=O)OC (stereo not given),inactive
13,CC(C)(C)c1cccc(O)c1,inactive
14,CC(C)=CCC[C@](C)(O)[C@@H]1CC=C(C)CC1,inactive
15,CN1CCN(C2=Nc3cc(F)ccc3Cc3ccccc32)CC1,inactive
16,O=C(O)[C@@H](O)[C@H](O)[C@H](O)[C@@H](O)C(=O)O,inactive
17,Nc1ccc(Oc2ccc(N)c(N)c2)cc1,inactive
18,Oc1ccccc1F,inactive
19,CO[C@@]1(NC(=O)CSCC#N)C(=O)N2C(C(=O)O)=C(CSc3nnnn3C)CS[C@@H]21,inactive
20,CCN(CCCc1ccccc1)CCCc1ccccc1,inactive

row,SMILES,Potency
1,CC(C)S,inactive
2,CCCCC1CCC(=O)O1 (stereo not given),inactive
3,Cc1cccc(C)c1NC(=O)CN1CCCCCC1,inactive
4,Cc1c[nH]c(=S)[nH]c1=O,inactive
5,CC(C)(C)C1CCCCC1=O (stereo not given),inactive
6,CC(=O)Oc1cc(C(C)C)c(OCCN(C)C)cc1C,inactive
7,FC(F)(F)C(F)(F)C(F)(F)C(F)(F)C(F)(F)C(F)(F)C(F)(F)C(F)(F)Br,inactive
8,CC1=C2[C@H](/C=C(\C)C(=O)O)CC[C@@H](C)[C@H]2CC1,inactive
9,C=O,inactive
10,CO[Si](C)(C)OC,inactive
11,CCN(CC)CCNC(=O)COc1ccc(Cl)cc1,inactive
12,C[C@@H]1CN(c2c(F)c(F)c3c(=O)c(C(=O)O)cn(C4CC4)c3c2F)C[C@H](C)N1,inactive
13,CN(CCCN1c2ccccc2CCc2ccccc21)CC(=O)c1ccc(Cl)cc1,inactive
14,COc1ccccc1OCC(O)COC(N)=O (stereo not given),inactive
15,CCCCCCCCCC#N,inactive
16,CN1CCN(C2=Nc3ccccc3Oc3ccc(Cl)cc32)CC1,inactive
17,CCN(CC)C(=O)N(CC)CC,inactive
18,O=C1CCCc2ccccc21,inactive
19,C=CC1CO1 (stereo not given),inactive
20,Nc1ccc2ccccc2c1S(=O)(=O)O,inactive
